# Over roughly 68,000 sequences, “fluorescence intensity (a.u.)” has its median near 9,100; the highest 2% begin near 16,000. Shown is part of a subset that was picked to be rich in the highest values.
# Target: OsWRKY34 (Oryza sativa, UniProt Q0JBA9 1-250)
# Assay: protein-binding microarray (RPBM); PBS, 2% BSA, 51.3 ng/ul salmon testes DNA, 50 uM zinc acetate, 200 nM TF, 25 C, 1 h; high values mean tight binding
# Conditions: protein: recombinant; tags: N-terminal polyhistidine and DsRed monomer fusion (pET32a); label: CyDye5-dUTP incorporated in the synthesized complementary strand; 3' TTTTT single-stranded linker to array surface; dsDNA, one strand shown
# In short: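 Binding signal here means per-feature fluorescence intensity in arbitrary units. The values were read on an Axon 4000B scanner after a custom Agilent array, double-stranded by primer extension with Cy5-dUTP, was incubated with 200 nM protein at 25 °C for 1 h in PBS with 2% BSA, salmon testes DNA and 50 µM zinc acetate, then washed. The proteins were transcription factors with an N-terminal polyhistidine tag and DsRed, expressed in E. coli BL21-CodonPlus and purified on Ni–NTA.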
# Sequence of OsWRKY34 (Q0JBA9 entry or part of it): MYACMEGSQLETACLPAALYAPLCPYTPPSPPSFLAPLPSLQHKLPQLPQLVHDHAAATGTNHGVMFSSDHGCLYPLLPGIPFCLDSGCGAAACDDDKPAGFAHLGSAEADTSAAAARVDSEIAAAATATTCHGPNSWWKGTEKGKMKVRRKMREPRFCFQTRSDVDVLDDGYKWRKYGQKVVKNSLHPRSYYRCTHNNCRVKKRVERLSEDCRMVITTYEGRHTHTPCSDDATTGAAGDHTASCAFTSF
row,Sequence,binding signal
1,GCCGGCGGCAGGGTGGGGCGGGGACGCCTGCCGGCGTCGGCGGAGTCACCTAGTGCAG,9860 fluorescence intensity (a.u.)
2,CGATCGATCGATCGCGCGCCTCCGCCTATAAATTCTTGCCCGGAGTCACCTAGTGCAG,8230 fluorescence intensity (a.u.)
3,TCACCCTTCACCTGCATGATCCTCTCTTTTTCAATCCCTCCGGAGTCACCTAGTGCAG,9340 fluorescence intensity (a.u.)
4,GTGCAGCAATCATCTCGTCCACCTCACCTTACCCGAAACCCGGAGTCACCTAGTGCAG,8340 fluorescence intensity (a.u.)
5,TAACAGTATCATTTGATAGCACAATATAAGGTGTTTTGCTCGGAGTCACCTAGTGCAG,28800 fluorescence intensity (a.u.)
6,TTTCTTCTTCTCGTCTCTTCTCGCCGCCGCCGCCGCAATGCGGAGTCACCTAGTGCAG,9300 fluorescence intensity (a.u.)
7,GCTGCCCGCTCTAATCTGTTTTGTCTCCATCTGCTATGATCGGAGTCACCTAGTGCAG,8950 fluorescence intensity (a.u.)
8,ACTGTGAATGTGTGACTAAATGGGCCGAGCCCAACTACTACGGAGTCACCTAGTGCAG,9860 fluorescence intensity (a.u.)
9,GATATACACACTTAGCTCTCCTACTGTGAGAATTCTCTTCCGGAGTCACCTAGTGCAG,9480 fluorescence intensity (a.u.)
10,GCTCCGTCTTCCTGCTCCAGCCGCTCGCCATAGCCCACTGCGGAGTCACCTAGTGCAG,11100 fluorescence intensity (a.u.)
11,GAGCTCCAAAGCTACGGTTTTTTTTTCTCTTTCTTTCTCACGGAGTCACCTAGTGCAG,9080 fluorescence intensity (a.u.)
12,ACTGTCCACTCACTTTTTCTTCACCCAGGAGACGAAATTTCGGAGTCACCTAGTGCAG,11200 fluorescence intensity (a.u.)
13,TTTTCCTTAGTCAAAGTTATATATGTTTGACTAAATTTATCGGAGTCACCTAGTGCAG,18000 fluorescence intensity (a.u.)
14,ATAACTCGGGTCGGACTCGGACCTCAGGCCCACGTATTCCCGGAGTCACCTAGTGCAG,8400 fluorescence intensity (a.u.)
15,CCAACCACTCCATCATCATTCGCAATCCAATCTCGCTCTTCGGAGTCACCTAGTGCAG,9230 fluorescence intensity (a.u.)
16,CAATGGCTTACGACGAGACGACTCACCTTTGAATTCCACGCGGAGTCACCTAGTGCAG,9460 fluorescence intensity (a.u.)
17,GTGCTTGTGTGGCGCGTGTGCTTGTCACAGACTCTGCTCCCGGAGTCACCTAGTGCAG,8660 fluorescence intensity (a.u.)
18,ATACTGTCATAGGATCTCGAGTACACCTGTTTTACAAGTTCGGAGTCACCTAGTGCAG,8860 fluorescence intensity (a.u.)
19,TCTCGTTTCGTTCGTGTATCATGTTTTTTTTTGGGTCGCTCGGAGTCACCTAGTGCAG,8730 fluorescence intensity (a.u.)
20,GGTATCTGTTGCTGCTTGCTGGTTCTCGTGCTATTGTTCTCGGAGTCACCTAGTGCAG,19900 fluorescence intensity (a.u.)
21,TGTTGTTGTGGTGGTGGTGGTGGTGGTAGTGCGTGAGTGACGGAGTCACCTAGTGCAG,21200 fluorescence intensity (a.u.)
22,TGCTGCTGGTTACTTGTATTAATACATTATAGAAAATGAGCGGAGTCACCTAGTGCAG,8070 fluorescence intensity (a.u.)
23,TACTCGTTTGGTTGTAATTTTTTTCCGCGTCTTTTCATCTCGGAGTCACCTAGTGCAG,11200 fluorescence intensity (a.u.)

row,Sequence,binding signal
1,AAATTTAGGTGGAGGGGTGTGGGCGGTTTCGTGCAAAAATCGGAGTCACCTAGTGCAG,19100 fluorescence intensity (a.u.)
2,TGCACCTGGCCGCGTTGACCGTTCGAAATGTATATATTCCCGGAGTCACCTAGTGCAG,19600 fluorescence intensity (a.u.)
3,TTGACTTTTTATTAACGTTTGACCATTTGTTTTATTTAAACGGAGTCACCTAGTGCAG,12000 fluorescence intensity (a.u.)
4,ACAGTTTTCTCCATCTTGGCCATTCGTGTGCTATATCCATCGGAGTCACCTAGTGCAG,16500 fluorescence intensity (a.u.)
5,TTTTTTTTCTTTCTGTTCTGTTTCTGTTGAGAAACAAAGACGGAGTCACCTAGTGCAG,8450 fluorescence intensity (a.u.)
6,AAAAAGAGTTCTCTTCTTCACTTCTACTCTTCACAACTTTCGGAGTCACCTAGTGCAG,9410 fluorescence intensity (a.u.)
7,CATGATCGCTGTGCACCTTCTGAATCATCTCTTCAATGGCCGGAGTCACCTAGTGCAG,9780 fluorescence intensity (a.u.)
8,ACCACGGCAAGCCCCTCGCCGAGTCTCTCATCATCGTCGACGGAGTCACCTAGTGCAG,8830 fluorescence intensity (a.u.)
9,TGCCAGCACAAATCTCGAAGCACATCCAATGATCCAAGACCGGAGTCACCTAGTGCAG,9540 fluorescence intensity (a.u.)
10,CCCGTTCTAATTCAGTTTCTCCCTTTCTTACCGCATGTACCGGAGTCACCTAGTGCAG,8490 fluorescence intensity (a.u.)
11,ACATCTTATTTCCCTGGGTGGGGAGATTCTAGTTAAAATTCGGAGTCACCTAGTGCAG,19000 fluorescence intensity (a.u.)
12,CCTCTCCCTACTACTGTCGTATCGTCTCCTACCTCGCCTCCGGAGTCACCTAGTGCAG,8340 fluorescence intensity (a.u.)
13,TTGTCTTCCTTTGTTTCGACTGGTCCAGTTTCGTCCTCTCCGGAGTCACCTAGTGCAG,10300 fluorescence intensity (a.u.)
14,GGCTGGGTGTTACAACTTTGTCCAAAACATCAATAATTATCGGAGTCACCTAGTGCAG,8610 fluorescence intensity (a.u.)
15,ATCAAAGTTGCTGGGGTTAATTTGGGTTCTTGGTTGTGAACGGAGTCACCTAGTGCAG,15600 fluorescence intensity (a.u.)
16,CCGCCTCCTTTGACCCTACCAAAATTTACCGTTGACCATGCGGAGTCACCTAGTGCAG,20000 fluorescence intensity (a.u.)
17,CATTTAATCTCCTCGTTACCGCTCAATTAACGCACCGATTCGGAGTCACCTAGTGCAG,8880 fluorescence intensity (a.u.)
18,CGTGGTGGTGGTAGGGGAGGGGATGGATGATATGGCGTGACGGAGTCACCTAGTGCAG,22400 fluorescence intensity (a.u.)
19,TTTTTTCGGTGTTTTTCTTTTTGTTTCTTTTCGCTTCGCTCGGAGTCACCTAGTGCAG,12700 fluorescence intensity (a.u.)
20,ACTGAGTATTATTATATCCTAACTAAGTTATCGTACATTCCGGAGTCACCTAGTGCAG,8060 fluorescence intensity (a.u.)
21,ATTGTTCATTTGTCGTTCCATTACATGTAACTTCACTTCACGGAGTCACCTAGTGCAG,17000 fluorescence intensity (a.u.)
22,ACGTAACACCTAGCAATTTTCTTCTCGCGAAATAAACAGTCGGAGTCACCTAGTGCAG,8500 fluorescence intensity (a.u.)

# Source: PMC7819943, “Rice protein-binding microarrays: a tool to detect cis-acting elements near promoter regions in rice”
